Data as given in the supplement of paper PMC6992640.

test system: HCI11 (cells of an ER-positive luminal breast cancer xenograft); test: cell viability (% of vehicle); higher = less cytotoxic; conditions: 10 µM; 72 h
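Note: PDX cells carrying CMV promoter-driven luciferase, viability read as total photon flux per second by IVIS imaging following D-luciferin, vehicle control 0.1% DMSO.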

Row | SMILES | cell viability
1 | CC1COc2c(N3CCN(C)CC3)c(F)cc3c(=O)c(C(=O)O)cn1c23 (stereo not drawn) [Ofloxacin] | 86.6
2 | Cc1cc(Nc2cc(N3CCN(C)CC3)nc(Sc3ccc(NC(=O)C4CC4)cc3)n2)n[nH]1 [VX-680 (MK-0457,Tozasertib)] | 133
3 | O=C([O-])P(=O)([O-])[O-].[Na+].[Na+].[Na+] [Foscarnet Sodium] | 89.6
4 | Cc1onc(-c2ccccc2Cl)c1C(=O)NC1C(=O)N2C1SC(C)(C)C2C(=O)[O-].O.[Na+] (stereo not drawn) [Cloxacillin Sodium] | 134
5 | CNCc1ccc(-c2[nH]c3cc(F)cc4c3c2CCNC4=O)cc1.O=P(O)(O)O | 85.9
6 | CN1CCC(OC(c2ccccc2)c2ccccc2)CC1.Cl [Diphenylpyraline HCl] | 106
7 | COc1cc(OC)c(C(=O)CCCN2CCCC2)c(OC)c1.Cl [Buflomedil HCl] | 94.4
8 | CC(C)(O)c1ccccc1CCC(SCC1(CC(=O)[O-])CC1)c1cccc(C=Cc2ccc3ccc(Cl)cc3n2)c1.[Na+] (stereo not drawn) [Montelukast Sodium] | 103
9 | CC(=O)Oc1ccccc1C(=O)O [Aspirin (Acetylsalicylic acid)] | 136
10 | CCN(CCCc1ccccc1)CCCc1ccccc1.O=C(O)CC(O)(CC(=O)O)C(=O)O [Alverine Citrate] | 94.6
11 | CC#CCn1c(N2CCCC(N)C2)nc2c1c(=O)n(Cc1nc(C)c3ccccc3n1)c(=O)n2C (stereo not drawn) [Linagliptin (BI-1356)] | 142
12 | Cc1cc2c(s1)=Nc1ccccc1NC=2N1CCN(C)CC1 [Olanzapine] | 88.7
13 | CC1(O)CC(c2nc(-c3ccc4ccc(-c5ccccc5)nc4c3)c3c(N)nccn23)C1 (stereo not drawn) [Linsitinib] | 76.3
14 | Cc1cn(C2CC(O)C(CO)O2)c(=O)[nH]c1=O (stereo not drawn) [Telbivudine] | 115
15 | Nc1ncnc2c1ncn2C1OC(CO)C(O)C1O (stereo not drawn) [Adenosine] | 96.9
16 | CC(=O)[C@@]1(O)CC[C@H]2[C@@H]3CCC4=CC(=O)CCC4=C3[C@@H](c3ccc(N(C)C)cc3)C[C@@]21C [Ulipristal] | 82.9
17 | Cc1c(OCC(F)(F)F)ccnc1CS(=O)c1nc2ccccc2[nH]1 (stereo not drawn) [Dexlansoprazole] | 134
18 | c1cc(CN2CCCNCCNCCCNCC2)ccc1CN1CCCNCCNCCCNCC1 [Plerixafor (AMD3100)] | 84.7
19 | COS(=O)(=O)[O-].C[N+]1(C)CCC(=C(c2ccccc2)c2ccccc2)CC1 [Diphemanil Methylsulfate] | 109
20 | CC(O)C1C(=O)N2C(C(=O)OCOC(=O)C(C)(C)C)=C(SC3CN(C4=NCCS4)C3)C(C)C12 (stereo not drawn) [Tebipenempivoxil] | 115
21 | CS(=O)(=O)N1CCN(Cc2cc3nc(-c4cccc5[nH]ncc45)nc(N4CCOCC4)c3s2)CC1 | 114
22 | O=C(NC(CO)C(O)c1ccc([N+](=O)[O-])cc1)C(Cl)Cl (stereo not drawn) [Chloramphenicol] | 86.1
23 | Cc1ccc(Nc2nccc(N(C)c3ccc4c(C)n(C)nc4c3)n2)cc1S(N)(=O)=O.Cl | 85.4
24 | NC(=O)N1CCC(CC(=O)N2CCC(C3c4ncc(Br)cc4CCc4cc(Cl)cc(Br)c43)CC2)CC1 (stereo not drawn) [Lonafarnib] | 163
25 | CC(C)OC(=O)OCOP(=O)(COC(C)Cn1cnc2c(N)ncnc21)OCOC(=O)OC(C)C.O=C(O)C=CC(=O)O (stereo not drawn) [Tenofovir Disoproxil Fumarate] | 97
26 | CC1(C)SC2C(NC(=O)C(C(=O)[O-])c3ccccc3)C(=O)N2C1C(=O)[O-].[Na+].[Na+] (stereo not drawn) [Carbenicillin, Disodium Salt] | 103
27 | CC1C(=O)OC2CC34C5CC(C(C)(C)C)C36C(OC(=O)C6O)OC4(C(=O)O5)C21O (stereo not drawn) [Ginkgolide A] | 96.5
28 | CNS(=O)(=O)Cc1ccc2[nH]cc(CCN(C)C)c2c1 [Sumatriptan] | 90.7
